Compounds with a hit are over-represented: about 19% of the library has one in this group of screens.
HT1080 IDH1KD tx: qHTS for induction of synthetic lethality in tumor cells producing 2HG: qHTS for the HT-1080-IDH1KD cell line. Potency, µM (top dose mostly 46.1 µM), for inactives: at the top dose activity, negative = toxicity, usual class: cytotoxic. HT-1080 IDH1 knockdown viability, ATP luminescence, 48 h. 2% of 360,000 active. AID 686971, 2013;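 note: potency is the fitted concentration of half-maximal effect; 0% = DMSO wells and -100% = cell-free medium wells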
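In this qHTS, HT-1080 cells depleted of IDH1 are exposed for 48 h at 37 °C to compound titrations. Toxicity is scored from CellTiter-Glo luminescence, with DMSO as full viability and medium alone as none.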
DT40 TDP1 CPT: qHTS for Inhibitors of human tyrosyl-DNA phosphodiesterase 1 (TDP1): qHTS in cells in presence of CPT. Potency, µM (highest dose often 46.2 µM), for the others: at the top dose activity change, negative = growth inhibition, actives largely listed as inhibitors. AID 686979, 2013. chicken DT40 Tdp1-/-;hTDP1 cells + 20 nM CPT, ATP luminescence, 48 h. 12% of 420,000 active; note: potency is the fitted concentration of half-maximal effect; nearly all actives have a fitted effect of over 55% in size
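Chicken DT40 Tdp1-/- cells complemented with human TDP1, 400 cells/well, exposed to compounds plus 20 nM camptothecin for at least 48 h at 37 C; viability read as ATP content by CellTiter-Glo luminescence.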
IL-1B inflam inh: qHTS for Inhibitors of Inflammasome Signaling: IL-1-beta AlphaLISA Primary Screen; AID 743279, 2014; 4.7% of 360,000 active; THP-1 LPS/ATP IL-1B secretion, AlphaLISA, 16 h; active compounds read low; activity change, % at 57.5 µM; in the data active = activity change below about -50%; inconclusive = mostly about -30% to -49%
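THP-1 cells pretreated 1 hr with compounds (up to 57.5 uM final), then stimulated with LPS (250 ng/mL final) plus ATP (1.25 mM final); secreted IL-1B measured by AlphaLISA after 16 hr, decreased signal indicating inhibition.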
TDP1 cell noCPT: qHTS for Inhibitors of human tyrosyl-DNA phosphodiesterase 1 (TDP1): qHTS in cells in absence of CPT | DT40 Tdp1-/- hTDP1 cells, no CPT, ATP luminescence, 48 h | Potency, µM (doses to about 46.2 µM), without a hit: top-dose activity change, negative = growth inhibition, actives largely listed as inhibitors | 15% of 420,000 active | AID 686978, 2013; note: potency is the fitted concentration of half-maximal effect; nearly all actives have a fitted effect of over 55% in size
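Growth kinetics read by CellTiter-Glo luminescence after ≥48 hr at 37 °C. Cells: DT40 Tdp1-/- stably carrying human TDP1, 400 per well, compound exposure in the absence of CPT (DMSO vehicle).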
HT1080NT lethal: qHTS for induction of synthetic lethality in tumor cells producing 2HG: qHTS for the HT-1080-NT fibrosarcoma cell line; HT-1080-NT fibrosarcoma viability, CellTiter-Glo ATP luminescence, 48 h; Potency, µM (titrated, usually from 46.1 µM), for inactives: top-dose activity, negative = less viability, usual class: cytotoxic; 1.6% of 360,000 active; AID 686970, 2013;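 note: NT is the 2HG producing partner of a matched IDH1 knockdown line; potency is the fitted concentration of half-maximal effect; 0% = DMSO-treated cells and -100% = media-only wells without cells; nearly all actives have a fitted effect of over 55% in size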
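A 48-hour cytotoxicity screen used HT-1080-NT cells plated 2 hours before compound delivery. ATP-based CellTiter-Glo luminescence measured viability, normalized to DMSO and no-cell controls.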
An asterisk follows results filed as active; [ ] = remark or other dose. Unless noted, calls come from the whole dose curve; as a rule, active = well fitted curve in the direction sought with a large enough effect; inconclusive = small, poorly fitted or top-dose-only effect, or another doubt; inactive = no such curve, though single readings can be large; an effect the other way counts as inactive or inconclusive. Unless noted, % is set by controls: 0 for no effect and ±100 for the full control effect.

For Cc1ccc(C(=O)Nc2ccc(Oc3ccc(C(=O)O)c(C(=O)O)c3)cc2)cc1C the results were HT1080 IDH1KD tx 1.3%, DT40 TDP1 CPT 23.1µM*, IL-1B inflam inh 11.8, TDP1 cell noCPT 0.6% and HT1080NT lethal 3.4%.
For O=S(=O)(c1ccccc1)N1CCC2(CCN(c3cccc(-c4ccccc4)c3)CC2)CC1 the results were DT40 TDP1 CPT -7.6% and TDP1 cell noCPT -17.6%.
Screening CCN(CC)C(=O)OCc1c(-c2ccccc2)ncc2ccccc12 returned HT1080 IDH1KD tx 9.7%, DT40 TDP1 CPT inconclusive, IL-1B inflam inh -26.2, TDP1 cell noCPT 23.1µM* and HT1080NT lethal -0.8%.
`CC(C)C(=O)N1CCCC1(C)C(=O)N(C)Cc1cccc2ccccc12` (centres undefined) gave HT1080 IDH1KD tx 18.2%, DT40 TDP1 CPT -22.7%, IL-1B inflam inh 15.2, TDP1 cell noCPT -22.1% and HT1080NT lethal 20.3%.
For CC(C)NC(=O)COC(=O)CNC(=O)C1CCCCC1 the results were DT40 TDP1 CPT -4.3% and TDP1 cell noCPT -6.6%.
CCN1CCN(C(=O)C(C)Nc2cc(Cl)c(OC)cc2OC)CC1 (centres undefined) was read as HT1080 IDH1KD tx 3.8%, DT40 TDP1 CPT -8.4%, IL-1B inflam inh 0.0, TDP1 cell noCPT -3.5% and HT1080NT lethal 11.7%.
For Cc1ccc(Cl)cc1N(C)C(=O)Cn1ncc2c([nH]c3ccccc32)c1=O the results were HT1080 IDH1KD tx 9.4%, DT40 TDP1 CPT -20.7%, IL-1B inflam inh -5.5, TDP1 cell noCPT -18.6% and HT1080NT lethal 18.9%.
O=C(c1ccco1)N1CCN(Cc2csc(-c3ccccc3Cl)n2)CC1 was read as HT1080 IDH1KD tx -21.3%, DT40 TDP1 CPT inconclusive, IL-1B inflam inh -0.8, TDP1 cell noCPT 20.6µM* and HT1080NT lethal -10.2%.
`Cc1cccc(-c2nnn3c2nc(NCCc2ccc(S(N)(=O)=O)cc2)c2cc(Cl)ccc23)c1` gave DT40 TDP1 CPT 9.2µM* and TDP1 cell noCPT 5.8µM*.
Screening COc1cccc(CNC(=O)c2ccc(Cn3c(SCc4ccccc4)nc4cccnc43)cc2)c1 returned DT40 TDP1 CPT 8.2µM* and TDP1 cell noCPT inconclusive.
`COc1ccccc1C(=O)OCC(=O)NC(=O)NCc1ccccc1` gave HT1080 IDH1KD tx 0.8%, DT40 TDP1 CPT 19.4%, IL-1B inflam inh -3.5, TDP1 cell noCPT 0.5% and HT1080NT lethal -5.6%.
For CCCN(C)C[C@H]1Oc2cc(C#Cc3ccc(F)cc3)ccc2S(=O)(=O)N([C@H](C)CO)C[C@@H]1C the results were HT1080 IDH1KD tx -9.4%, DT40 TDP1 CPT inconclusive, IL-1B inflam inh -14.9, TDP1 cell noCPT inconclusive and HT1080NT lethal -11.9%.
O=C(CSc1ncccc1-c1nc2ccccc2[nH]1)NC1CC1 was read as HT1080 IDH1KD tx -4.8%, DT40 TDP1 CPT -27.8%, IL-1B inflam inh -9.3, TDP1 cell noCPT -1.0% and HT1080NT lethal 3.2%.
`Cc1ccccc1C(=O)N1CCC(C(=O)Nc2ccc(F)cc2)CC1` gave HT1080 IDH1KD tx 8.3%, DT40 TDP1 CPT -8.0%, IL-1B inflam inh -14.9, TDP1 cell noCPT -4.9% and HT1080NT lethal 4.4%.
CC(C)(C)c1ccc(CC(=O)N2CCC2(C)C(=O)Nc2cccc3ccccc23)cc1 (centres undefined) was read as HT1080 IDH1KD tx inconclusive, DT40 TDP1 CPT inconclusive, IL-1B inflam inh 12.3, TDP1 cell noCPT inconclusive and HT1080NT lethal inconclusive.
Screening Cc1noc(C)c1S(=O)(=O)N1CCC(C(=O)N2CCN(c3cccc(C(F)(F)F)c3)CC2)CC1 returned DT40 TDP1 CPT 5.17µM* and TDP1 cell noCPT 3.26µM*.
`COc1cccc(-c2cc(C(F)(F)F)n3ncc(C(=O)OC(C)C)c3n2)c1` gave DT40 TDP1 CPT -16.0% and TDP1 cell noCPT -9.4%.
For COc1ccc(Nc2nc(-c3ccc(OC)cc3)cs2)cc1 the results were HT1080 IDH1KD tx -2.9%, DT40 TDP1 CPT -3.2%, IL-1B inflam inh inconclusive, TDP1 cell noCPT -14.2% and HT1080NT lethal -11.4%.
Cc1cccc(C(=O)Nc2c(C(=O)NCc3ccc(Cl)cc3)sc3nc(C)cc(C)c23)c1 was read as DT40 TDP1 CPT 16.4µM* and TDP1 cell noCPT 25.9µM*.
For CCC1CCCCN1c1nc(-c2cccc(OC)c2O)nc2ccccc12 (centres undefined) the results were HT1080 IDH1KD tx -5.7%, DT40 TDP1 CPT inconclusive, IL-1B inflam inh -8.0, TDP1 cell noCPT inconclusive and HT1080NT lethal -25.2%.
Screening Cc1[nH]c(=O)[nH]c(=O)c1/C=N/NC(=O)CCCCCNC(=O)OC(C)(C)C returned HT1080 IDH1KD tx 21.3%, DT40 TDP1 CPT -28.9%, IL-1B inflam inh 12.7, TDP1 cell noCPT -20.2% and HT1080NT lethal 28.9%.
`COc1cc(NC(=O)CN(c2ccc(C)cc2)S(=O)(=O)c2c(C)noc2C)cc(OC)c1` gave HT1080 IDH1KD tx -23.2%, DT40 TDP1 CPT 18.4µM*, IL-1B inflam inh inconclusive, TDP1 cell noCPT 7.31µM* and HT1080NT lethal -13.6%.
`C=CCC[C@@H](Cc1ccc(F)cc1)C(=O)OC[C@@H](NC(=O)[C@H](CC=C)CC(=O)NCCO)C(C)(C)C` gave HT1080 IDH1KD tx 2.1%, DT40 TDP1 CPT inconclusive, IL-1B inflam inh 5.2, TDP1 cell noCPT inconclusive and HT1080NT lethal 11.9%.
Screening COc1ccc(CCNc2ccc(C(CC(N)=O)NC(=O)c3cc(OC)ccc3OC)cc2[N+](=O)[O-])cc1 (centres undefined) returned HT1080 IDH1KD tx -0.8%, DT40 TDP1 CPT 25.9µM*, IL-1B inflam inh -19.1, TDP1 cell noCPT inconclusive and HT1080NT lethal -1.6%.
CC(=O)c1cccc(NC(=O)c2cc(-c3ccco3)nc3ccccc23)c1 was read as HT1080 IDH1KD tx -11.7%, DT40 TDP1 CPT 13µM*, IL-1B inflam inh 6.1, TDP1 cell noCPT 18.4µM* and HT1080NT lethal -5.5%.
Screening Cc1ccc(-n2c3c(c(=O)[nH]c2=O)C(NC(=O)c2ccccc2C)(C(F)(F)F)C(=O)N3)cc1 (centres undefined) returned DT40 TDP1 CPT 13µM* and TDP1 cell noCPT 23.1µM*.
For CC(=O)Nc1ccc(S(=O)(=O)Oc2ccccc2N2C(=O)C3C4CCC(C4)C3C2=O)cc1 (centres undefined) the results were HT1080 IDH1KD tx -11.0%, DT40 TDP1 CPT 7.9%, IL-1B inflam inh 0.0, TDP1 cell noCPT -9.8% and HT1080NT lethal -3.1%.
